Screening results: PubChem BioAssay, several laboratories
CYP2C9 inhib = human CYP2C9 inhibition; CYP2C9 Supersomes, luciferin-H conversion, luminescence; inhibition, % at 5 µM; hit rate 20% among 96,000;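 active = blocking of liver enzyme CYP2C9 beyond about 50% at 5 µM, limit read from the data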
CYP2C19 inh = inhibitors of human CYP2C19. hit rate 21% among 96,000. CYP2C19 Supersomes, luciferin-H EGE luminescence, 30 min. inhibition, % at 5 µM. P33261. AID 778;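 active = CYP2C19 inhibition above a set limit at 5 µM in the primary screen, cut at about 50% in these data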;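 note: plate controls were negative control wells for no effect and 2.5 mM tranylcypromine positive control for full effect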
CYP2C19 activ = cytochrome P450 2C19 (human) activation; 96,000 tested, under 10 active; activation factor at 5 µM; P33261; recombinant CYP2C19, luciferin-H EGE luminescence; active compounds read high; 0 = fully inhibited enzyme, 1 = untreated enzyme;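 active = activation factor of at least 2 at 5 µM in the primary screen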;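 note: 0 = wells with 2.5 mM tranylcypromine and 1 = vehicle-only wells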
PTK2B oligo ant = Pyk2 (human) oligomerization antagonism. Q14289. Q293 cells, Pyk2 FERM NanoBiT luminescence; active compounds read low. z-score (the deposit names both 25 µM and 10 µM). hit rate 0.83% among 99,000. AID 1347419;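 active = Z-score of -3 or lower, scaled per plate to the spread of control and sample wells; inactive = z-score above -3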;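 note: negative z-score means lost luminescence so less FERM oligomerization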
CYP2C9 activ = CYP2C9 (human) activation; activation factor at 5 µM; AID 1024; recombinant CYP2C9, luciferin-H conversion, luminescence; active compounds read high; factor 1 = untreated enzyme, 0 = blocked; P11712; hit rate 1.4% among 96,000;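 active = activation factor of 2 or more for CYP2C9 at a 5 µM dose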;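 note: 0 = sulfaphenazole-blocked wells and 1 = vehicle-only wells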
Cav3 T inh = blocks human Cav3.2 T-type calcium channel; hit rate 4% among 100,000; Cav3.2-expressing cells, Fluo-4 calcium fluorescence FDSS; active compounds read low; B-score at 10 µM; O95180;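 active = single-dose well whose peak fluorescence ratio is a statistical outlier from its plate by either plate-standardised score or position-corrected B-score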
Numbers without * were called inactive; . = not tested or not shown. Compounds with a hit are over-represented: about 27% of the library has one in this group of screens.

SMILES	CYP2C9 inhib	CYP2C19 inh	CYP2C19 activ	PTK2B oligo ant	CYP2C9 activ	Cav3 T inh
O=C(CCCOc1ccccc1)NCC1CCCO1 (stereo not drawn)	-2	27	0.7	1	1	0.65
COc1ccc(OCc2nnnn2-c2ccccc2)cc1	21	69*	0.3	-0.67	0.8	-0.15
O=S(=O)(c1ccc(Oc2ccc(Br)cc2)cc1)N1CCOCC1	64*	75*	0.2	-0.29	0.4	-1.6
Cc1ccc(SCC(=O)NCCSC(C)(C)C)cc1	38	34	0.7	0.6	0.6	0.013
COCCN(C(=O)CNC(=O)c1ccco1)C(C(=O)NC1CCCCC1)c1cccs1 (stereo not drawn)	.	.	.	0.01	.	0.069
CCc1c(C)[nH]c2nc3ccccc3n2c1=O	48	24	0.8	1.6	0.5	0.37
COc1ccccc1-c1nc(-c2ccncc2)no1	23	89*	0.1	0.49	0.8	0.0065
COC(=O)c1sc(Nc2ccccc2)nc1C	29	58*	0.4	-0.75	0.7	-0.19
O=C(COC(=O)CCCNC(=O)c1ccc(Cl)cc1)NCc1ccccc1Cl	70*	56*	0.4	0.08	0.3	-2.1
O=C(Cn1cnc2ccccc21)NC(c1ccccc1)c1ccccc1	5	4	1	-0.17	0.9	-1.3
O=C(NC1(C(F)(F)F)NC(=O)N(Cc2cccnc2)C1=O)c1cccs1 (stereo not drawn)	37	52*	0.5	1.4	0.6	0.56
O=C(Cc1ccc(-n2cnnn2)cc1)NC12CC3CC(CC(C3)C1)C2	25	5	0.9	1.1	0.8	0.36
Cc1cc(NC(=O)c2ccoc2C)no1	.	.	.	-0.37	.	-0.51
CCN(CC)S(=O)(=O)c1cccc(C(=O)N[C@H](C(=O)O)C(C)C)c1	-6	-16	1.2	0.58	1.1	0.3
COCC(C)n1c(C)cc(C(=O)CSc2nc3ccccc3c(=O)[nH]2)c1C (stereo not drawn)	14	43	0.6	1.6	0.9	-0.3
Cc1ccc2[nH]c3c(N4CCc5ccccc5C4)ncnc3c2c1	8	11	0.9	-1.2	0.9	-2.9
COc1ccc(C2C(C(C)=O)=C(O)C(=O)N2CCc2c[nH]c3ccccc23)cc1OC (stereo not drawn)	89*	-4	1	0.62	0.1	1.2
CCOCCCNC(=O)N[C@@H](Cc1ccccc1)C(=O)OC	-17	-1	1	0.09	1.2	0.37
Cc1cc(C)c(C#N)c(SC2CCCCC2=O)n1 (stereo not drawn)	-18	61*	0.4	1.8	1.2	0.6
O=C(/C=C/c1ccc2c(c1)OCO2)NCCSCc1ccc(Cl)cc1Cl	73*	21	0.8	-0.06	0.3	-6.3*
O=C(C1CCN(S(=O)(=O)c2cnc[nH]2)CC1)N1CCc2ccccc2C1	17	-4	1	1.4	0.8	0.79
CCOC(=O)C1=C(C)NC(C)=C(C(=O)OCC)C1c1ccc(O)cc1	98*	98*	0	-2	0	0.13
Cc1nc2ccccc2n2c(O)c(CC(=O)O)cc12	3	6	0.9	0.26	1	-6.3*
O=C(CCn1c(=O)oc2ccccc21)Nc1cccc(Cl)c1	-102	55*	0.4	.	2*	-0.39
COc1ccc(OC)c(-c2cc(C(=O)Nc3cccc(Cl)c3)no2)c1	-117	-4	1	-0.62	2.2*	-0.71
SMILES	CYP2C9 inhib	CYP2C19 inh	CYP2C19 activ	PTK2B oligo ant	CYP2C9 activ	Cav3 T inh
COc1ccc(Cc2nnc(N)s2)cc1OC	.	.	.	0.25	.	1.3
O=C(Nc1nc2c(c(=O)[nH]1)CCCC2)C1CC1	0	-17	1.2	-0.21	1	0.28
c1cncc(-c2nc(NCC3COc4ccccc4O3)c3ccccc3n2)c1 (stereo not drawn)	88*	49	0.5	-3.8*	0.1	.
COc1ccc(CNC(=O)c2cc(-c3cccs3)on2)cc1	47	29	0.7	-0.64	0.5	-1.2
CCOC(=O)C1=C(CSc2nc(-c3ccncc3)ccc2C#N)OC(N)=C(C#N)C1c1ccc(OC)cc1 (stereo not drawn)	94*	91*	0.1	-0.02	0.1	-4.3
Cc1ccc(-n2ncc3c(=O)n(CC#N)cnc32)cc1C	18	20	0.8	-0.25	0.8	-0.4
CCOC(=O)c1c(N)sc(-c2ccccc2)c1C	.	.	.	-1.4	.	-0.92
